# EWS-Fli block = blocks EWS/Fli oncoprotein-driven transcription | A673 NR0B1-luciferase reporter, viability-normalised | inhibition, % at 12.6 µM | actives 0.67% (n = 350,000) | AID 651661;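 active = mean inhibition of at least 50% after viability correction, with every replicate also passing that limit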;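 also: firefly luciferase signal divided by Alamar Blue viability fluorescence both relative to DMSO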
# PAX8 inh HTS = lowers PAX8-driven luciferase in RMG-I cells | RMG-I TPO-luciferase reporter, SteadyGlo, 24 h | inhibition, % at 12.6 µM | actives 1.2% (n = 360,000);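 active = mean replicate inhibition at least 60% with every replicate also reaching 60%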;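 also: luciferase light reporting Pax8 driven TPO promoter activity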
# INS-1E GSIS act = primary screen for activators of insulin secretion dependent on glucose, INS-1E cells, GLuc reporter luminescence. INS-1E GLuc reporter insulin secretion, 2-3 h. activation, % at 16.6 µM. actives 0.61% (n = 370,000). AID 743287;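 active = lowest replicate activation of at least 40%, so every replicate reaches that level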
# Statin myotox sup = protects C2C12 myotubes from simvastatin toxicity | rescue of ATP level, % at 7.49 µM | ATP luminescence, 48 h; scaled: DMSO 0, geranylgeraniol control 100 | actives 0.78% (n = 330,000);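 active = mean ATP rescue above about 67%, or every replicate alone reaching that limit, limit read from the data, passing the limit was not always enough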;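 also: myotubes were challenged with 10 µM simvastatin during compound exposure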
# Env fusion inh = HIV envelope-mediated fusion inhibition | HeLa-JRFL Env/CEM21 cell fusion, luciferase | inhibition, % at 12.3 µM | actives 1.1% (n = 360,000);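 active = mean replicate inhibition score of at least 50 and every replicate individually at or above 50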
# miR122 inh = blocks miR-122 activity in Huh7 sensor cells; Huh7 miR-122 Renilla luciferase sensor, 48 h; neutral wells = 0, positive control = 100; activation (reporter increase), % at 12.5 µM; actives 0.3% (n = 340,000); AID 602342;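 active = mean replicate activation score at least 90 and every replicate individually at or above 90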;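 also: higher luciferase means less miR-122 activity so hits act as miR-122 inhibitors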
# DNA binding = small molecule DNA binding by fluorescence polarization | AC35, µM (doses to about 68 µM) | shares compounds with EWS-Fli block | salmon sperm DNA acridine orange fluorescence polarization | actives 2% (n = 640) | AID 720586;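 active = fitted curve reaches a 35% signal fall AC35 below twice the sample's top valid tested dose, actives reach about 48 µM in these data; inactive = the rest, including activity in the rising direction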;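 also: lower polarization ratio signals compound binding to DNA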
# Numbers stand for hits; - = inactive; ? = inconclusive; . = no result given; ! = a repeat was not active; [ ] = another dose, or the depositor's remark. Compounds with a hit are over-represented: about 3.1% of the library has one in this group of screens.
SMILES,EWS-Fli block,PAX8 inh HTS,INS-1E GSIS act,Statin myotox sup,Env fusion inh,miR122 inh,DNA binding
Cc1ccc2c(c1)C(=O)N1[C@H]3c4cc(Br)ccc4OC[C@@H]3[C@H](c3ccccc3)[C@]1(C)C(=O)N2,56.1,-,-,-,-,-,-
COc1ccccc1NC(=O)N1CCCCN2[C@H](CO)[C@H](c3ccc(-c4cccc(C)c4)cc3)[C@H]2C1,61,104,-,.,.,-,-
Cc1cccc(CN2C(=O)/C(=C\c3ccc(C(=O)NCCCN4CCN(C)CC4)cc3)Oc3ccccc32)c1,65,?,-,-,-,-,-
CO[C@H]1CN(C)C(=O)c2ccc(NC(=O)c3cccc(F)c3)cc2OC[C@@H](C)N(CC2CC2)C[C@@H]1C,-,-,-,-,-,.,.
O=C(NCC1CCCCC1)[C@H]1[C@H](CO)[C@H]2Cn3c(ccc(-c4cncnc4)c3=O)[C@@H]1N2,-,-,-,-,-,.,.
O=C1Nc2cc(C(=O)NCCN3CCCCCC3)ccc2S/C1=C\c1ccccc1,59.6,-,-,-,-,-,-
CO[C@@H]1CN(C)C(=O)c2ccc(NC(=O)C3CC3)cc2OC[C@@H](C)N(C(=O)Cc2ccccn2)C[C@@H]1C,-,-,-,-,.,.,.
C[C@H](CO)N1C[C@H](C)[C@H](CN(C)S(=O)(=O)c2ccc(Cl)cc2)OCCCC[C@H](C)Oc2ccc(NS(=O)(=O)c3cn(C)cn3)cc2C1=O,-,-,-,.,-,-,.
COc1cc(-c2noc(C)c2C#Cc2nccn2C)cc(OC)c1OC,51.5,-,-,-,-,-,-
CCN1C/C(=C/c2ccc(N3CCOCC3)cc2)C(=O)/C(=C/c2ccc(N3CCOCC3)cc2)C1,70,-,-,.,.,.,15µM
C[C@@H]1CN([C@@H](C)CO)C(=O)c2cccc(NS(=O)(=O)c3ccc(F)cc3)c2O[C@@H]1CN(C)Cc1ccc(C(=O)Nc2ccccc2N)cc1,55.3,.,-,-,-,94.2[16.7 µM],-
COc1ccc(NC(=O)[C@@H]2CCCN2C(=O)c2cccs2)cc1S(=O)(=O)N1CCCCC1,-,-,-,-,.,-,.
COc1ccc(/C=C/C(=O)c2cc(F)ccc2OC(=O)c2ccccc2OC)cc1OC,59,85,-,.,-,.,-
Cc1ccccc1N=CC1=C(O)c2ccccc2C1=O,77.3,-,-,.,-,.,-
C(=Cc1nc2ccccc2o1)c1ccc2c(c1)OCO2,68.6,-,-,-,-,-,-
COc1ccc(S(=O)(=O)Nc2cccc3c2O[C@@H](CN(C)C(=O)Nc2ccc(F)cc2)[C@H](C)CN([C@@H](C)CO)C3=O)cc1,-,.,-,-,.,-,.
COc1cccc(CNC(=O)C[C@@H]2C=C[C@@H](NS(=O)(=O)c3ccccc3OC)[C@@H](CO)O2)c1,-,-,-,-,-,.,.
CCOc1ccc2nc(NC3=NC(c4ccc(OC)cc4)CC(=O)N3)nc(C)c2c1 (stereo not drawn),57,.,-,.,.,.,-
CCCN1C/C(=C/c2ccc3c(c2)OCO3)C(=O)/C(=C/c2ccc3c(c2)OCO3)C1,64.5,-,.,-,-,-,-
CN(C)C(=O)c1ccc(-c2ccccc2[C@@H]2[C@@H](CO)N(C(=O)C3CCCC3)[C@H]2C#N)cc1,-,.,-,.,.,.,.
CC(C)NC(=O)N(C)C[C@H]1Oc2ncc(C#CC3CC3)cc2C(=O)N([C@H](C)CO)C[C@H]1C,-,-,-,-,-,-,.
O=C(CCc1ccccc1)NC(c1cccs1)c1cc(Cl)c2cccnc2c1O (stereo not drawn),58.4,77.6,-,.,-,.,-
C[C@@H]1CN([C@@H](C)CO)C(=O)c2ccccc2-c2ccccc2CO[C@@H]1CN(C)Cc1ccccc1C(F)(F)F,-,-,-,.,.,.,.
Cc1ccc(S(=O)(=O)N(C)C[C@H]2Oc3c(NC(=O)c4nc5ccccc5s4)cccc3C(=O)N([C@H](C)CO)C[C@@H]2C)cc1,-,.,-,-,.,-,.
Cc1sc2nc(C3CC3)nc(SCC(=O)N3CCCc4ccccc43)c2c1C,-,-,-,.,-,.,.
SMILES,EWS-Fli block,PAX8 inh HTS,INS-1E GSIS act,Statin myotox sup,Env fusion inh,miR122 inh,DNA binding
O=C(C[C@@H]1C[C@H]2c3cc(NC(=O)C4CCC4)ccc3O[C@H]2[C@H](CO)O1)NC1CCCCC1,-,-,-,-,-,-,.
C[C@H](CO)N1C[C@H](C)[C@@H](CN(C)C(=O)c2ccncc2)OCCCC[C@H](C)Oc2ccc(NS(=O)(=O)c3cn(C)cn3)cc2C1=O,-,-,-,.,-,-,.
Cc1ccc(N=C2NC(=O)/C(=C\c3cccs3)S2)cc1C,58.3,-,-,.,-,.,-
CC1CCN(c2c(NCC3CCC(C(=O)NCc4ccc(F)cc4)CC3)c(=O)c2=O)CC1 (stereo not drawn),-,-,-,.,-,-,.
O=C(NC[C@H]1[C@H](c2ccccc2)[C@@H](CO)N1C(=O)C1CC1)NC1CCCC1,-,-,-,-,.,-,.
O=C(C[C@@H]1CC[C@@H]2[C@H](COC[C@@H](O)CN2S(=O)(=O)c2ccc(F)cc2)O1)NCc1ccc(Cl)c(Cl)c1,76,-,-,-,.,-,-
COc1cccc(-c2cccc(-c3nc(C(=O)NCC(F)(F)F)cc4c3[C@H](CCO)N([S@@](=O)C(C)(C)C)C4)c2)c1,54.0,-,-,-,-,.,-
CO[C@H]1CN(C)C(=O)c2cc(NC(=O)NC(C)C)ccc2OC[C@H](C)N(Cc2ccc(-c3ccccn3)cc2)C[C@@H]1C,51,.,-,-,.,-,-
CC(C)c1ccc(OCc2cccc(C(=O)N/N=C/c3cccnc3)c2)cc1,80,-,-,-,.,-,-
Cc1nn(-c2ccc(Cl)cc2)c(Cl)c1/C=C(\C#N)C(N)=O,-,-,-,.,.,-,.
Cc1cc(C(=O)COC(=O)c2nccnc2N)c(C)n1C,-,-,-,-,-,-,.
O=C(NC1CCCC1)C1CCC(CNS(=O)(=O)c2cccs2)CC1 (stereo not drawn),.,-,-,.,-,.,.
Cn1c(=O)[nH]c(=O)c2c1nc(N1CCCCCC1)n2CCN1CCCCCC1,.,-,-,-,-,-,.
COC(=O)C[C@@H]1CC[C@@H]2[C@H](COc3ccc(NC(=O)c4ccccc4)cc3C(=O)N2C)O1,57.5,-,-,-,-,-,-
CCCNC(=O)N1CCC2(CC1)CN(C(=O)NC(C)C)[C@H](CO)c1c2c2ccc(OC)cc2n1C,-,-,-,.,.,.,.
CN1c2ccc(-c3ccc(C#N)cc3)cc2[C@H]2[C@H](CCN2S(=O)(=O)c2cccc(F)c2)[C@@H]1CO,61.2,73.0,-,-,.,-,-
CN(C)c1ccc(N=Nc2nc3ccccc3n2C)cc1,86,90,-,-,-,-,-
